Assay outcomes from PubChem.
Hits are enriched below; roughly 32% of the tested compounds scored in any of these assays.
CYP2C9 inhib: blockers of cytochrome P450 2C9 activity – biochemical, luminescence, ADME assay, primary screen | P11712 | actives 20% (n = 96,000) | inhibition, % at 5 µM | CYP2C9 Supersomes, luciferin-H conversion;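 active means blocking of liver enzyme CYP2C9 beyond about 50% at 5 µM, limit read from the data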
Target sequence (P11712 whole entry, looked up): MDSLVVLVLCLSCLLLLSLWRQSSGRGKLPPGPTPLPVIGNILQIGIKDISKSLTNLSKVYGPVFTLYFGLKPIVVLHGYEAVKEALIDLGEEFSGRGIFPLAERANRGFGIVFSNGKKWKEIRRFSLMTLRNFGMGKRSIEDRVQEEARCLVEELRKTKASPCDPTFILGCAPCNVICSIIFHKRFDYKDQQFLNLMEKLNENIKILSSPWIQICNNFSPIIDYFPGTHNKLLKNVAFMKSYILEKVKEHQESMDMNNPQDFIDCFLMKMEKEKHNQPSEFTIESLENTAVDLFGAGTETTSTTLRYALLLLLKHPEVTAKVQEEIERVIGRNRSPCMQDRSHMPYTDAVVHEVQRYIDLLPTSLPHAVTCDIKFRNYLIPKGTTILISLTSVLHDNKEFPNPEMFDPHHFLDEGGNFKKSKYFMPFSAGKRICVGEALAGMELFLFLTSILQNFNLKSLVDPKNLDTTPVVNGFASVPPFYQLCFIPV
PostGolgi yeast: phenotypic screen on post-Golgi transport, primary screen; post-Golgi transport phenotypic cell assay; actives 0.9% (n = 98,000); inhibition, % at 10 µM;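 further: yeast cells grown in 1536-well plates; yeast grown about 18 h at 30C before absorbance read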
CYP2C9 act: human CYP2C9 activators, primary screen, biochemical, luminescence. AID 1024, 2008. activation factor at 5 µM. actives 1.4% (n = 96,000). recombinant CYP2C9, luciferin-H conversion; hits give high values; factor 1 = untreated enzyme, 0 = blocked;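 active means activation factor of 2 or more for CYP2C9 at a 5 µM dose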;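 further: 0 = sulfaphenazole-blocked wells and 1 = vehicle-only wells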
CYP2C19 inh: blockers of cytochrome P450 2C19 activity – biochemical, luminescence, ADME assay, primary screen; P33261; CYP2C19 Supersomes, luciferin-H EGE luminescence, 30 min; inhibition, % at 5 µM; actives 21% (n = 96,000); AID 778, 2007;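 active means CYP2C19 inhibition above a set limit at 5 µM in the primary screen, cut at about 50% in these data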;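 further: plate controls were negative control wells for no effect and 2.5 mM tranylcypromine positive control for full effect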
PostGolgi ctrl: growth inhibition of yeast control strain, primary screen, counter-screen for post-Golgi transport modulator project; inhibition, % at 10 µM; efflux-deficient yeast background strain, growth absorbance A615, 16 h; actives 5% (n = 98,000); AID 738, 2007
CYP2C19 activ: human CYP2C19 activators, primary screen, biochemical, luminescence; Cytochrome P450 2C19 (Homo sapiens), P33261; recombinant CYP2C19, luciferin-H EGE luminescence; hits give high values; 0 = fully inhibited enzyme, 1 = untreated enzyme; activation factor at 5 µM; 96,000 tested, under 10 active; AID 1025, 2008;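 active means activation factor of at least 2 at 5 µM in the primary screen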;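 further: 0 = wells with 2.5 mM tranylcypromine and 1 = vehicle-only wells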
Starred values were filed as active, the others as inactive; x = not tested or not shown. Unless noted, no stated cut-off is given here; in the data, active means inhibition above about 30%; inactive means the rest.

SMILES | CYP2C9 inhib | PostGolgi yeast | CYP2C9 act | CYP2C19 inh | PostGolgi ctrl | CYP2C19 activ
O=S(=O)(Nc1ncnc2c1oc1ccccc12)c1ccc(Cl)s1 | 92* | x | 0.1 | 61* | x | 0.4
CCOc1ccc2nc(Nc3nc(CSc4nnnn4-c4ccccc4)cc(=O)[nH]3)nc(C)c2c1 | 51* | -1 | 0.5 | 53* | 10 | 0.5
CSCCC(NC(=O)COc1ccccc1)C(=O)N1CCN(c2ccccc2F)CC1 (configuration not stated) | 78* | -3 | 0.2 | 74* | 1 | 0.3
Cc1cccc(N2CCN(C(=O)c3ccc(NS(=O)(=O)c4c(C)noc4C)cc3)CC2)c1C | 96* | 5 | 0 | 7 | 14 | 0.9
CCCNc1nc(N)nc(-c2cc(Cl)ccc2OC)n1 | 26 | 2 | 0.7 | 74* | 14 | 0.3
O=C(NCCc1ccccc1)C1CCN(S(=O)(=O)c2ccc(-c3nn[nH]n3)cc2)CC1 | 83* | 0 | 0.2 | 5 | 3 | 1
CCOC(=O)Cc1csc(SCc2nc3sc4c(c3c(=O)[nH]2)CCC4)n1 | 36 | -7 | 0.6 | 18 | 20 | 0.8
O=C(NC1CCCCC1)C(c1ccc2ncccc2c1)N(Cc1ccccc1)C(=O)c1ccc2c(c1)OCCO2 (configuration not stated) | 67* | 0 | 0.3 | 80* | 9 | 0.2
Cc1cc(C)n(CC(O)Cn2c3ccc(Br)cc3c3cc(Br)ccc32)c(=O)n1 (configuration not stated) | 69* | 99* | 0.3 | 31 | 103* | 0.7
Cc1ccc(NC(=O)CCCCCC2NC(=O)NC2C)cc1 (configuration not stated) | -48 | 3 | 1.5 | 61* | 2 | 0.4
CC1(C)C(=O)N(OCc2ccccc2)C(C)(C)C(=O)N1OCc1ccccc1 | 36 | 4 | 0.6 | 57* | 13 | 0.4
CCN(CC)c1ccc(Nc2nc(N3CCOCC3)c3ccccc3n2)cc1 | 55* | 2 | 0.4 | 54* | 13 | 0.5
CCCCN(CCCC)CCNC(=O)Cc1nc2c(c(=O)[nH]c(=O)n2C)n1C | 0 | -2 | 1 | 1 | -5 | 1
CCC(C)C(NC(=O)C1CCC(C)CC1)C(=O)NC(C(=O)OC)C(C)C (configuration not stated) | 8 | 3 | 0.9 | 2 | 4 | 1
O=C1c2ccccc2C(=O)N1CCCc1nc(-c2cccnc2)no1 | 3 | -11 | 1 | -5 | -6 | 1
O=C1CN(C(=O)CSc2nnc(-c3ccccc3)n2Cc2ccc3c(c2)OCO3)c2ccccc2N1 | 37 | 38* | 0.6 | 63* | -2 | 0.4
Cc1nn(CCc2n[nH]c(=S)n2-c2cccc(Cl)c2)c(C)c1[N+](=O)[O-] | 22 | 0 | 0.8 | 57* | 0 | 0.4
Cc1ccc(F)cc1NC(=O)CCC(=O)c1cccs1 | 44 | 0 | 0.6 | 89* | 2 | 0.1
Cn1cccc1Cc1nnc(SCC(=O)Nc2ccc3c(c2)OCCO3)n1CCc1ccccc1 | 38 | -7 | 0.6 | 48 | 15 | 0.5
CC1=C(C(=O)OC2CCCCCC2)C(c2ccc(C)o2)C2=C(CCCC2=O)N1 (configuration not stated) | x | 0 | x | x | 15 | x
CCN1C(=O)CC(C(=O)O)SC1=Nc1ccc(OC)cc1 (configuration not stated) | -8 | 0 | 1.1 | -5 | 14 | 1
CCSC1=N/C(=C\c2ccc(C(=O)O)cc2)C(=O)S1 | 2 | -1 | 1 | 6 | 1 | 0.9
Cc1ccc(Cn2ccc(NC(=O)c3cc(-c4ccccc4)on3)n2)cc1 | -6 | -2 | 1.1 | 6 | 0 | 0.9
CCOC(=O)N1CCN(C(=O)C2CCCN(S(=O)(=O)c3cccnc3)C2)CC1 (configuration not stated) | -2 | 1 | 1 | -5 | 4 | 1.1
COc1ccc(Nc2ncnc3c2cnn3Cc2ccc(C)cc2)cc1 | 19 | 3 | 0.8 | 4 | 18 | 1
CCOc1ccc(S(=O)(=O)n2nc(C)cc2C)c2ccccc12 | 8 | -5 | 0.9 | 14 | 19 | 0.9
O=C1C(Cl)=C(N2CCCCCC2)C(=O)N1c1ccccc1 | 18 | -4 | 0.8 | 29 | 18 | 0.7
